In the supplement of paper PMC7411054:
Where a name gives a salt, the structure may show the parent alone.

Experiments:
Conditions in all cases: treatment time: 24 h
A549-ACTB-RAB5A [1] = assay: lowest phenotypically active concentration; higher = less potent
Procedure, shortened: (§1)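 Four wells per concentration (0.3, 1, 3 or 9 µM) were treated for 24 h in each of fifteen gene-edited reporter lines from A549, HepG2 and WPMY1 cells, then imaged live. After normalising live-cell features to solvent control wells, deviation was defined as ≥3 of 4 wells lying past the 95th percentile of control Euclidean distances. Reproducibility was defined as a median replicate Pearson correlation above the 95th percentile of non-replicates. Both had to hold for phenotypic activity.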

A549-CANX-COX4 [2] = assay: as above
Procedure, shortened: as §1

A549-GM130-SQSTM1 [3] = assay: as above
Procedure, shortened: as §1

A549-TP53BP1-CLTA [4] = assay: as above
Procedure, shortened: as §1

A549-TUBA1B-RELA [5] = assay: as above
Procedure, shortened: as §1

A549-ACTB-RAB5A [6] = assay: phenotypically active (imaging signature differs from DMSO and reproducible) at any of 0.3-9 uM (binary (1 = active, 0 = inactive)); higher = active
Procedure, shortened: as §1

A549-CANX-COX4 [7] = assay: as above
Procedure, shortened: as §1

A549-GM130-SQSTM1 [8] = assay: as above
Procedure, shortened: as §1

A549-TP53BP1-CLTA [9] = assay: as above
Procedure, shortened: as §1

A549-TUBA1B-RELA [10] = assay: as above
Procedure, shortened: as §1

HepG2-ACTB-RAB5A = assay: as above
Procedure, shortened: as §1

HepG2-CANX-COX4 = assay: as above
Procedure, shortened: as §1

HepG2-GM130-SQSTM1 = assay: as above
Procedure, shortened: as §1

HepG2-TP53BP1-CLTA = assay: as above
Procedure, shortened: as §1

HepG2-TUBA1B-RELA = assay: as above
Procedure, shortened: as §1

WPMY1-ACTB-RAB5A = assay: as above
Procedure, shortened: as §1

WPMY1-CANX-COX4 = assay: as above
Procedure, shortened: as §1

WPMY1-GM130-SQSTM1 = assay: as above
Procedure, shortened: as §1

WPMY1-TP53BP1-CLTA = assay: as above
Procedure, shortened: as §1

WPMY1-TUBA1B-RELA = assay: as above
Procedure, shortened: as §1

SMILES | lowest phenotypically active concentration (A549-ACTB-RAB5A [1]) [µM] | lowest phenotypically active concentration (A549-CANX-COX4 [2]) [µM] | lowest phenotypically active concentration (A549-GM130-SQSTM1 [3]) [µM] | lowest phenotypically active concentration (A549-TP53BP1-CLTA [4]) [µM] | lowest phenotypically active concentration (A549-TUBA1B-RELA [5]) [µM] | phenotypically active (A549-ACTB-RAB5A [6]) | phenotypically active (A549-CANX-COX4 [7]) | phenotypically active (A549-GM130-SQSTM1 [8]) | phenotypically active (A549-TP53BP1-CLTA [9]) | phenotypically active (A549-TUBA1B-RELA [10]) | phenotypically active (HepG2-ACTB-RAB5A) | phenotypically active (HepG2-CANX-COX4) | phenotypically active (HepG2-GM130-SQSTM1) | phenotypically active (HepG2-TP53BP1-CLTA) | phenotypically active (HepG2-TUBA1B-RELA) | phenotypically active (WPMY1-ACTB-RAB5A) | phenotypically active (WPMY1-CANX-COX4) | phenotypically active (WPMY1-GM130-SQSTM1) | phenotypically active (WPMY1-TP53BP1-CLTA) | phenotypically active (WPMY1-TUBA1B-RELA)
CCCC(=O)O[C@]1(C(=O)COC(C)=O)CC[C@H]2[C@@H]3C[C@H](F)C4=CC(=O)C=C[C@]4(C)[C@@]3(F)[C@@H](O)C[C@@]21C [difluprednate] | ≤ 0.3 | ≤ 0.3 | ≤ 0.3 | ≤ 0.3 | ≤ 0.3 | 1 (active) | 1 (active) | 1 (active) | 1 (active) | 1 (active) | 0 (inactive) | 0 (inactive) | 0 (inactive) | 0 (inactive) | 0 (inactive) | 0 (inactive) | 0 (inactive) | 0 (inactive) | 0 (inactive) | 0 (inactive)
COc1cc(N2CCC(O)CC2)ccc1Nc1cc(Nc2ccccc2S(=O)(=O)C(C)C)c2cc[nH]c2n1 [Mps1-IN-1 dihydrochloride] | 9 | 9 | 9 | 9 | 9 | 1 (active) | 1 (active) | 1 (active) | 1 (active) | 1 (active) | 1 (active) | 1 (active) | 1 (active) | 1 (active) | 1 (active) | 1 (active) | 1 (active) | 1 (active) | 1 (active) | 0 (inactive)
C[C@@H]1O[C@@H](OC[C@H]2O[C@@H](Oc3c(-c4ccc(O)c(O)c4)oc4cc(O)cc(O)c4c3=O)[C@H](O)[C@@H](O)[C@@H]2O)[C@H](O)[C@H](O)[C@H]1O [Quercétine-3-rutinoside] | 9 |  |  |  |  | 1 (active) | 0 (inactive) | 0 (inactive) | 0 (inactive) | 0 (inactive) | 0 (inactive) | 0 (inactive) | 0 (inactive) | 0 (inactive) | 0 (inactive) | 0 (inactive) | 0 (inactive) | 0 (inactive) | 0 (inactive) | 0 (inactive)
COc1ccc2c(NC(=O)Nc3cccc(C(F)(F)F)n3)ccnc2c1 | ≤ 0.3 | 9 | 3 | 9 | 3 | 1 (active) | 1 (active) | 1 (active) | 1 (active) | 1 (active) | 1 (active) | 1 (active) | 1 (active) | 1 (active) | 1 (active) | 1 (active) | 1 (active) | 1 (active) | 1 (active) | 0 (inactive)
C=CCc1ccc(O)c(-c2ccc(O)c(CC=C)c2)c1 [Honokiol] | 9 |  |  |  |  | 1 (active) | 0 (inactive) | 0 (inactive) | 0 (inactive) | 0 (inactive) | 0 (inactive) | 0 (inactive) | 0 (inactive) | 0 (inactive) | 0 (inactive) | 0 (inactive) | 0 (inactive) | 0 (inactive) | 0 (inactive) | 0 (inactive)
COc1cc2c(NC3CCN(C(C)C)CC3)nc(N3CCC(F)(F)CC3)nc2cc1OCCCN1CCCC1 | ≤ 0.3 | 9 | ≤ 0.3 | 3 | ≤ 0.3 | 1 (active) | 1 (active) | 1 (active) | 1 (active) | 1 (active) | 1 (active) | 1 (active) | 1 (active) | 1 (active) | 1 (active) | 1 (active) | 1 (active) | 1 (active) | 1 (active) | 1 (active)
C#Cc1cccc(Nc2ncnc3cc(OCCOC)c(OCCOC)cc23)c1 [erlotinib] | ≤ 0.3 | 3 | 3 | 1 | 1 | 1 (active) | 1 (active) | 1 (active) | 1 (active) | 1 (active) | 1 (active) | 1 (active) | 1 (active) | 1 (active) | 1 (active) | 0 (inactive) | 0 (inactive) | 0 (inactive) | 0 (inactive) | 0 (inactive)
C[C@]12CCC(=O)C=C1CC[C@@H]1[C@@H]2[C@@H](O)C[C@@]2(C)[C@H]1CC[C@]2(O)C(=O)CO [hydrocortisone] | ≤ 0.3 | ≤ 0.3 | ≤ 0.3 | ≤ 0.3 | ≤ 0.3 | 1 (active) | 1 (active) | 1 (active) | 1 (active) | 1 (active) | 0 (inactive) | 0 (inactive) | 0 (inactive) | 0 (inactive) | 0 (inactive) | 0 (inactive) | 0 (inactive) | 0 (inactive) | 0 (inactive) | 0 (inactive)
O=C1NCCN1CCN1CCC(c2cn(-c3ccc(F)cc3)c3ccc(Cl)cc23)CC1 [sertindole] | 3 | 3 | 3 | 9 | 3 | 1 (active) | 1 (active) | 1 (active) | 1 (active) | 1 (active) | 1 (active) | 1 (active) | 1 (active) | 1 (active) | 1 (active) | 1 (active) | 1 (active) | 1 (active) | 1 (active) | 1 (active)
NC(=O)c1ccc(N(C(N)=O)c2c(F)cccc2F)nc1-c1ccc(F)cc1F | 9 |  |  |  |  | 1 (active) | 0 (inactive) | 0 (inactive) | 0 (inactive) | 0 (inactive) | 0 (inactive) | 0 (inactive) | 0 (inactive) | 0 (inactive) | 0 (inactive) | 0 (inactive) | 0 (inactive) | 0 (inactive) | 0 (inactive) | 0 (inactive)
FC(F)(F)c1ccc(/C=C/c2nc(COc3ccc(CCCCn4ccnn4)cc3)co2)cc1 | ≤ 0.3 | ≤ 0.3 | ≤ 0.3 | ≤ 0.3 | ≤ 0.3 | 1 (active) | 1 (active) | 1 (active) | 1 (active) | 1 (active) | 1 (active) | 1 (active) | 1 (active) | 1 (active) | 1 (active) | 0 (inactive) | 0 (inactive) | 0 (inactive) | 0 (inactive) | 0 (inactive)
NC[C@H](O)c1ccc(O)c(O)c1 [norepinephrine] |  |  |  |  |  | 0 (inactive) | 0 (inactive) | 0 (inactive) | 0 (inactive) | 0 (inactive) | 0 (inactive) | 0 (inactive) | 0 (inactive) | 0 (inactive) | 0 (inactive) | 0 (inactive) | 0 (inactive) | 0 (inactive) | 0 (inactive) | 0 (inactive)
c1ccc(CC2=NCCN2)cc1 [tolazoline] |  |  |  |  |  | 0 (inactive) | 0 (inactive) | 0 (inactive) | 0 (inactive) | 0 (inactive) | 0 (inactive) | 0 (inactive) | 0 (inactive) | 0 (inactive) | 0 (inactive) | 0 (inactive) | 0 (inactive) | 0 (inactive) | 0 (inactive) | 0 (inactive)
O=C1NC(=O)C(c2ccccc2[N+](=O)[O-])=C1Nc1ccc(O)c(Cl)c1 | 9 | 9 | 9 | 9 | 9 | 1 (active) | 1 (active) | 1 (active) | 1 (active) | 1 (active) | 1 (active) | 1 (active) | 1 (active) | 1 (active) | 1 (active) | 1 (active) | 0 (inactive) | 0 (inactive) | 0 (inactive) | 0 (inactive)
CC1(C)O[C@@H]2C[C@H]3[C@@H]4C[C@H](F)C5=CC(=O)CC[C@]5(C)[C@H]4[C@@H](O)C[C@]3(C)[C@]2(C(=O)CO)O1 [flurandrenolide] | ≤ 0.3 | ≤ 0.3 | ≤ 0.3 | ≤ 0.3 | ≤ 0.3 | 1 (active) | 1 (active) | 1 (active) | 1 (active) | 1 (active) | 0 (inactive) | 0 (inactive) | 0 (inactive) | 0 (inactive) | 0 (inactive) | 0 (inactive) | 0 (inactive) | 0 (inactive) | 0 (inactive) | 0 (inactive)
Cn1cnc([N+](=O)[O-])c1Sc1ncnc2nc[nH]c12 [azathioprine] |  |  |  |  |  | 0 (inactive) | 0 (inactive) | 0 (inactive) | 0 (inactive) | 0 (inactive) | 0 (inactive) | 0 (inactive) | 0 (inactive) | 0 (inactive) | 0 (inactive) | 0 (inactive) | 0 (inactive) | 0 (inactive) | 0 (inactive) | 0 (inactive)
CC(=O)OCC(=O)[C@@]12OC3(CCCC3)O[C@@H]1C[C@H]1[C@@H]3CCC4=CC(=O)C=C[C@]4(C)[C@@]3(F)[C@@H](O)C[C@@]12C [amcinonide] | ≤ 0.3 | ≤ 0.3 | ≤ 0.3 | ≤ 0.3 | ≤ 0.3 | 1 (active) | 1 (active) | 1 (active) | 1 (active) | 1 (active) | 0 (inactive) | 0 (inactive) | 0 (inactive) | 0 (inactive) | 0 (inactive) | 0 (inactive) | 0 (inactive) | 0 (inactive) | 0 (inactive) | 0 (inactive)
O=c1ncn2nc(Sc3ccc(F)cc3F)ccc2c1-c1c(Cl)cccc1Cl | 9 |  |  |  |  | 1 (active) | 0 (inactive) | 0 (inactive) | 0 (inactive) | 0 (inactive) | 0 (inactive) | 0 (inactive) | 0 (inactive) | 0 (inactive) | 0 (inactive) | 0 (inactive) | 0 (inactive) | 0 (inactive) | 0 (inactive) | 0 (inactive)
CCC(=O)OCC(=O)[C@@]1(OC(=O)CC)[C@@H](C)C[C@H]2[C@@H]3CCC4=CC(=O)C=C[C@]4(C)[C@@]3(Cl)[C@@H](O)C[C@@]21C [beclomethasone-dipropionate] | ≤ 0.3 | ≤ 0.3 | ≤ 0.3 | ≤ 0.3 | ≤ 0.3 | 1 (active) | 1 (active) | 1 (active) | 1 (active) | 1 (active) | 0 (inactive) | 0 (inactive) | 0 (inactive) | 0 (inactive) | 0 (inactive) | 0 (inactive) | 0 (inactive) | 0 (inactive) | 0 (inactive) | 0 (inactive)
Cc1cccc(Nc2ccccc2C(=O)O)c1C [mefenamic-acid] |  |  |  |  |  | 0 (inactive) | 0 (inactive) | 0 (inactive) | 0 (inactive) | 0 (inactive) | 0 (inactive) | 0 (inactive) | 0 (inactive) | 0 (inactive) | 0 (inactive) | 0 (inactive) | 0 (inactive) | 0 (inactive) | 0 (inactive) | 0 (inactive)
Cc1ccc(Cl)c(Nc2ccccc2C(=O)O)c1Cl [meclofenamic-acid] |  |  |  |  |  | 0 (inactive) | 0 (inactive) | 0 (inactive) | 0 (inactive) | 0 (inactive) | 0 (inactive) | 0 (inactive) | 0 (inactive) | 0 (inactive) | 0 (inactive) | 0 (inactive) | 0 (inactive) | 0 (inactive) | 0 (inactive) | 0 (inactive)
C/N=C(\NC#N)NCCSCc1nc[nH]c1C [cimetidine] |  |  |  |  |  | 0 (inactive) | 0 (inactive) | 0 (inactive) | 0 (inactive) | 0 (inactive) | 0 (inactive) | 0 (inactive) | 0 (inactive) | 0 (inactive) | 0 (inactive) | 0 (inactive) | 0 (inactive) | 0 (inactive) | 0 (inactive) | 0 (inactive)
